# Measurements from PubChem BioAssay.
# The list shows a part of the results. Activity calls are given as the source filed them. Rule as the data show it, unless noted: active = activity above about 50%; inactive = the rest.
# Columns and labels:
# [1] = biological target: Tumor necrosis factor receptor superfamily member 10B (Homo sapiens) (UniProt O14763); experiment: viability loss of caspase-8 NB7 cells with TRAIL – with/without TRAIL, luminescence panel, confirmation (AID 651596); conditions: NB7 neuroblastoma + caspase-8, TRAIL sensitization, NB7 Caspase-8, with TRAIL, mean of runs, at 10 µM, stronger effect = higher value
# Chain of Tumor necrosis factor receptor superfamily member 10B (Homo sapiens) (O14763 whole entry, looked up): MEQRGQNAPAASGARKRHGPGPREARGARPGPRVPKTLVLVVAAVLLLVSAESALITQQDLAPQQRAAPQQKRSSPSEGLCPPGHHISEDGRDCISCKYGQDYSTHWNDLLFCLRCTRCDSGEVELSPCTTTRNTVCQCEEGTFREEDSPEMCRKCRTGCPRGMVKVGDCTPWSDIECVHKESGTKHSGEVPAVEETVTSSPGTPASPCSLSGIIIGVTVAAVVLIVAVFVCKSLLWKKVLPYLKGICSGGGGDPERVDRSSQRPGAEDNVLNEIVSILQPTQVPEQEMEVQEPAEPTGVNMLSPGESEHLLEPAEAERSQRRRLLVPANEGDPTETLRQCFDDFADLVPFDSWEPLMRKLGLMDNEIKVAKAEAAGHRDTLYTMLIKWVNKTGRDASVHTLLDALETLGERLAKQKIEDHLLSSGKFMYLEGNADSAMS
# [2] = as above; conditions: NB7 neuroblastoma + caspase-8, without TRAIL, NB7 Caspase-8, without TRAIL, mean of runs, at 10 µM
# [3] = biological target: Tumor necrosis factor receptor superfamily member 10B (Homo sapiens) (UniProt O14763); experiment: compound enhancement of TRAIL-induced cell killing – NB7 cells plus caspase-8, luminescence, panel, dose response (AID 652002); conditions: NB7 neuroblastoma +caspase-8, TRAIL sensitization, luminescence viability, NB7+Caspase-8, with TRAIL, run 1; at 12.5 µM (top of the series)
# [4] = biological target: Tumor necrosis factor receptor superfamily member 10B (Homo sapiens) (UniProt O14763); experiment: as above; conditions: NB7 neuroblastoma +caspase-8, TRAIL sensitization, luminescence viability, NB7+Caspase-8, with TRAIL, run 2; at 12.5 µM (top of the series)
# [5] = as above; conditions: NB7 neuroblastoma +caspase-8, no TRAIL, compound-alone cytotoxicity counter-screen, luminescence viability, NB7+Caspase-8, run 1; at 12.5 µM (top of the series)
# [6] = as above; conditions: NB7 neuroblastoma +caspase-8, no TRAIL, compound-alone cytotoxicity counter-screen, luminescence viability, NB7+Caspase-8, run 2; at 12.5 µM (top of the series)
# [7] = biological target: 72 kDa type IV collagenase (Homo sapiens) (UniProt P08253); experiment: human MMP-2 inhibitors, single-point check – biochemical, fluorescence, single concentration, counter-screen for CSN deneddylation inhibitor project, confirmation (AID 720655;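 active = corrected plate-normalized z-score of 5 or more, or -5 or less, or inhibition of 15% or more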;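 also: plate controls were DMSO wells with enzyme for no effect and buffer wells lacking MMP-2 for full effect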); conditions: recombinant MMP-2, FRET substrate fluorescence, 60 min; at 16.6 µM
# Chain of 72 kDa type IV collagenase (Homo sapiens) (P08253 whole entry, looked up): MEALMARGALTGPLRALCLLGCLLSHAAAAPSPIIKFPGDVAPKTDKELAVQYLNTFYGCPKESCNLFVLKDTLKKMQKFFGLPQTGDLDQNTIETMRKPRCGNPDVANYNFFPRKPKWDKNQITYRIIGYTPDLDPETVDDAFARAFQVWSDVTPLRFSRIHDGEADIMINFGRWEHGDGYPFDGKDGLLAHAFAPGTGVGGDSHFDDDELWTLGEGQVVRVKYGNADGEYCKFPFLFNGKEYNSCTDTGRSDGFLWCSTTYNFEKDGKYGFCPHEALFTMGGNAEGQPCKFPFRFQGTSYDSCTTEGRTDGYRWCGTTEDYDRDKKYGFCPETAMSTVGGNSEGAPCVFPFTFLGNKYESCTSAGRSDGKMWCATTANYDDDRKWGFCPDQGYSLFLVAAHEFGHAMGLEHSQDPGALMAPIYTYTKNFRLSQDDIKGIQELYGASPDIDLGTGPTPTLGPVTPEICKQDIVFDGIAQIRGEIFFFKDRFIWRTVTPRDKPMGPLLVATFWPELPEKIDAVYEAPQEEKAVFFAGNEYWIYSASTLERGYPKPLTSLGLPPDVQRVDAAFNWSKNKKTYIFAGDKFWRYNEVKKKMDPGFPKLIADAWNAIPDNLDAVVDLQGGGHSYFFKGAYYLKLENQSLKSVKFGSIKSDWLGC
# [8] = biological target: Prothrombin (Bos taurus) (UniProt P00735); experiment: thrombin cleavage blockers, FP readout – biochemical, fluorescence polarization, single concentration, counter-screen for CSN deneddylation inhibitor project, confirmation (AID 720656;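 active = inhibition at or above a set limit, with a fluorescence interference ratio between 0.5 and a set maximum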); conditions: bovine thrombin cleavage of Ub4-pepOG, at 16.6 µM, stronger effect = higher value
# Chain of Prothrombin (Bos taurus) (P00735 whole entry, looked up): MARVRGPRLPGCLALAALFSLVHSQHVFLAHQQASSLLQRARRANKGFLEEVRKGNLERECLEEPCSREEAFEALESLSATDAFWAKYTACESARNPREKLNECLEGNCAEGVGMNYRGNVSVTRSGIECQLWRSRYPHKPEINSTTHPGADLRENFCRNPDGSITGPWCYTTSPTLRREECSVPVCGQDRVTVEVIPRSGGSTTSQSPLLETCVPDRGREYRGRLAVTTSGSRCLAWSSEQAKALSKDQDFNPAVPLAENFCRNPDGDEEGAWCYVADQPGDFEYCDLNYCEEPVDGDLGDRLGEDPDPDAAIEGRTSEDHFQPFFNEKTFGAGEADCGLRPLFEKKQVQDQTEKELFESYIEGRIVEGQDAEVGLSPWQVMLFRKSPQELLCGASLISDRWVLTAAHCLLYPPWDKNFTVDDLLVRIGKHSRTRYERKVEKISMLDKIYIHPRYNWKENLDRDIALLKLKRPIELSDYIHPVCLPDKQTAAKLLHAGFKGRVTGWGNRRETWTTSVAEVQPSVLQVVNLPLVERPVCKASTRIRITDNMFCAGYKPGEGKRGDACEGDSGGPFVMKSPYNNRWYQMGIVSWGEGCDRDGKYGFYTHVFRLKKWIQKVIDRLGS
smiles,measurement,setting,value
Cc1ccc(NC(=O)CN2C(=O)CN=C(c3ccccc3)c3cc(Cl)ccc32)cc1,activity,[1],78.1%
same,activity,[2],85%
CC12CCC3C(CCC4(O)CC(O)CCC34C=O)C1(O)CCC2C1=CC(=O)OC1 (stereo unspecified),activity,[1],82.5%
same,activity,[2],85.2%
CC12CCC3C(CCC4(O)CC(O)CCC34C=NO)C1(O)CCC2C1=COC(=O)C1 (stereo unspecified),activity,[1],91%
same,activity,[2],92.7%
CCOC(=O)[C@]12Cc3cc(OC)ccc3[C@H]1N(C1CCCCC1)C(=O)c1ccccc12,activity,[1],91.9%
same,activity,[2],94.1%
CN(C)CC(C(=O)Cc1ccccc1)c1ccccc1 (stereo unspecified),activity,[1],37.9%
same,activity,[2],96.3%
O=c1[nH]c2ccccc2n1C1CCN(C(CCc2ccccc2)c2nnnn2Cc2ccccc2)CC1 (stereo unspecified),activity,[1],95.3%
same,activity,[2],92.7%
CCOC(=O)[C@]12Cc3cc(C)ccc3[C@H]1N(C1CCCCC1)C(=O)c1ccccc12,activity,[1],95.3%
same,activity,[2],96.5%
CCOC(=O)[C@]12Cc3cc(OC)ccc3[C@H]1N(C(C)C)C(=O)c1cc(OC)ccc12,activity,[1],28%
same,activity,[2],45%
CCC(C)C1NC(=O)C(NC(=O)C(CC(C)C)N(C)C(=O)C2CCCN2C(=O)C(C)O)C(C)OC(=O)C(Cc2ccc(OC)cc2)N(C)C(=O)C2CCCN2C(=O)C(CC(C)C)NC(=O)[C@H](C)C(=O)[C@H](C(C)C)OC(=O)CC1O (stereo partly specified),activity,[1],96.9%
same,activity,[2],98.2%
Cc1nc2cc(C(F)(F)F)ccc2n1C1CCN(Cc2nnnn2Cc2ccc3c(c2)OCO3)CC1,activity,[1],53%
same,activity,[2],54.3%
ClCCN(CCCl)c1ccc(-n2cnc3c(Cl)ncnc32)cc1,activity,[1],96.3%
same,activity,[2],98.2%
CC1OC(OC2C=C3CCC4C(CCC5(C)C(c6ccc(=O)oc6)CCC45O)C3(C)CC2)C(O)C(OC2OC(CO)C(O)C(O)C2O)C1O (stereo unspecified),activity,[1],83.1%
same,activity,[2],91.9%
CNC(=O)Oc1ccc(-c2cn3cc(Cl)ccc3n2)cc1,activity,[1],85.8%
same,activity,[2],84.1%
NC(=S)c1cn(C2OC(CO)C(O)C2O)c2ncnc(N)c12 (stereo unspecified),activity,[1],59.4%
same,activity,[2],91.2%
CC(C)CCn1c(=O)c(C(=O)Nc2ccccc2S(N)(=O)=O)c(O)c2ccccc21,activity,[1],55.4%
same,activity,[2],45.3%
same,"activity, % sensitization",[3],-2.11%
same,"activity, % sensitization",[4],-8.54%
same,"activity, % sensitization",[5],-27.8%
same,"activity, % sensitization",[6],-20%
COc1ccc(N2C(=O)/C(=C/c3ccco3)C(=O)NC2=S)cc1,inhibition,[7],38.2% (active)
same,inhibition,[8],24.5% (active)
CCOC(=O)[C@]12Cc3cc4ccccc4cc3[C@H]1N(Cc1ccccc1)C(=O)c1cc(OC)ccc12,activity,[1],46.5%
same,activity,[2],53.2%
same,"activity, % sensitization",[3],23.8%
same,"activity, % sensitization",[4],23.6%
same,"activity, % sensitization",[5],7.37%
same,"activity, % sensitization",[6],2.99%
C[C@]12CC[C@H]3C(CCC4(O)CC(O)CC[C@]34C=O)C1=CC[C@H]2c1ccc(=O)oc1 (stereo partly specified),activity,[1],70.2%
same,activity,[2],55.2%
Nc1ncnc2c1ccn2[C@@H]1O[C@H](CO)[C@@H](O)[C@H]1O,activity,[1],97.7%
same,activity,[2],97.9%
CCOC(=O)[C@]12Cc3cc4ccccc4cc3[C@H]1N(Cc1ccccc1)C(=O)c1ccccc12,activity,[1],52.8%
same,activity,[2],54.6%
same,"activity, % sensitization",[3],18.4%
same,"activity, % sensitization",[4],31.7%
same,"activity, % sensitization",[5],6.91%
same,"activity, % sensitization",[6],3.45%
NC(=O)c1cn(C2OC(CO)C(O)C2O)c2ncnc(N)c12 (stereo unspecified),activity,[1],56.3%
same,activity,[2],81.3%
CN(C)C(=O)Oc1ccc(OCc2nc3ccccc3[nH]2)cc1,activity,[1],75.7%
same,activity,[2],78.1%
CC1CCOC(=O)C=CC=CC(=O)OC2CC3OC4C5OC5(C)C(O)CC4(COC(=O)C1O)C2(C)C31CO1 (stereo unspecified),activity,[1],93.7%
same,activity,[2],97.2%
Cc1ccc(-c2cc(-c3ccccc3)cc(-c3ccccc3)[n+]2-c2ccccc2)cc1,activity,[1],96.6%
same,activity,[2],87.8%
CC1=CC2OC3CC4OC(=O)C=CC=CC(=O)OCCC(C)C(O)C(=O)OCC2(CC1O)C4(C)C31CO1 (stereo unspecified),activity,[1],92.9%
same,activity,[2],96.9%
CC(C)(C)n1cc(C(=O)c2ccc3ccccc3c2O)cn1,activity,[1],55.8%
same,activity,[2],51%
CCOC(=O)[C@]12Cc3ccc(C)cc3[C@H]1N(C1CCCCC1)C(=O)c1ccccc12,activity,[1],90.7%
same,activity,[2],90.5%
CCCOC(=O)c1ccc(-[n+]2c(-c3ccccc3)cc(-c3ccccc3)cc2-c2ccccc2)cc1,activity,[1],74.7%
same,activity,[2],68.3%
COc1ccc(CC2NCC(O)C2OC(C)=O)cc1 (stereo unspecified),activity,[1],90.1%
same,activity,[2],93.8%
CC1CC(C)CC(C)C(O)C(C#N)=CC=CCC(C2CCCC2C(=O)O)OC(=O)CC(O)C(C)C1 (stereo unspecified),activity,[1],94%
same,activity,[2],98.7%
CC(C)(O)/C=C/C(=O)C(C)(O)C1C(O)CC2(C)C3CC=C4C(C=C(O)C(=O)C4(C)C)C3(C)C(=O)CC12C (stereo unspecified),activity,[1],46.5%
same,activity,[2],81.1%
COC(=O)C12OCC34C(CC5C(C)=C(O)C(=O)CC5(C)C3C(O)C1O)OC(=O)C(OC(=O)/C=C(\C)C(C)C)C24 (stereo unspecified),activity,[1],94.8%
same,activity,[2],97.5%
CCOC(=O)[C@]12Cc3cc(Cl)ccc3[C@H]1N(Cc1ccccc1)C(=O)c1cc(OC)ccc12,activity,[1],91.9%
same,activity,[2],97.9%
C[C@@H]1O[C@@H](O[C@@H]2C=C3CC[C@@H]4C(CC[C@]5(C)[C@@H](c6ccc(=O)oc6)CC[C@]45O)[C@@]3(C)CC2)[C@H](O)[C@H](O)[C@H]1O (stereo partly specified),activity,[1],82.4%
same,activity,[2],91.5%
CCCC1(CCC)C(=O)NC(=NCc2ccccc2)NC1=O,activity,[1],51.6%
same,activity,[2],20.8%
same,"activity, % sensitization",[3],-11.1%
same,"activity, % sensitization",[4],5.29%
same,"activity, % sensitization",[5],-4.21%
same,"activity, % sensitization",[6],-22.9%
CC(C)N(C(=O)CCl)c1ccccc1,activity,[1],98%
same,activity,[2],98.3%
CCOC(=O)[C@]12Cc3c(cc(OC)c(OC)c3OC)[C@H]1N(C1CCCCC1)C(=O)c1ccccc12,activity,[1],95.8%
same,activity,[2],98%
CCCCCN1C(=O)c2ccccc2[C@@]2(C(=O)OCC)Cc3cc(OC)ccc3[C@@H]12,activity,[1],47.4%
same,activity,[2],63%
C[C@H]1O[C@@H](OC2CC[C@]3(C=O)[C@H]4CC[C@]5(C)[C@@H](C6=CC(=O)OC6)CC[C@]5(O)[C@@H]4CC[C@]3(O)C2)CC2OC(C)(C)OC21 (stereo partly specified),activity,[1],85.6%
same,activity,[2],92.4%
CC1CCC(C(C)C)C(OC(=O)Cn2c(COc3ccccc3)[n+](C)c3ccccc32)C1 (stereo unspecified),activity,[1],66.9%
same,activity,[2],57.7%
